Data from publication PMC12136788.
Changes are numbered by the printed parent chain. The full ranking holds about 24,000 sequences; the median of “enrichment r” is about 0.99, and the highest 2% start at about 3.7. This is one part of a sample in which the highest values are shown more often than they occur.

T1: UNK ZnF1-3 (human, UniProt Q9C0B0 31-174)
T1 sequence: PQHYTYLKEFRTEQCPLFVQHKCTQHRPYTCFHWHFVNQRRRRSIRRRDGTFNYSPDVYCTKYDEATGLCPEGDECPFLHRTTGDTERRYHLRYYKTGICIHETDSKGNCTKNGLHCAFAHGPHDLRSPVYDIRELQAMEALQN

B1: chr5:31803264:31803265:+_ENSMUSG00000064037_ENSMUST00000076949|mus_mus|FALSE|FALSE (ssRNA)
RNA: GGGAGUUCUACAGUCCGACGAUCUGGAAAUGAGGAAGCCAGGGCCUCAGUGAUGAUUGUCCCUGAAGCUGACCAGGUAAAUACUUCAAUCUGUCCAGGUGUGUCAAUCAAGACAUAUCUGAAUGUGUUCUGGGCCUUCUCAAUCAACAGAGGAUUGAGCAUCA
B2: 64960267_64960387_5255_CDS_ENSG00000171988_ENST00000542921|human|control|control (ssRNA)
RNA: GGGAGUUCUACAGUCCGACGAUCUGAGUGAGCUGGUUCUUCUCCUUUUUUACUGCGAAUAAGUCUACAUUCUCGACACUUUUGUAAAUUAGGCCCUAUCUCACAGCAGGAGUCAUCCUGUAAAAAGGAUUCCCCAGUUUGCUUCAACAGAGGAUUGAGCAUCA
B3: chr4:76721835:76721836:+_ENSG00000138768_ENST00000264904|hu_mus|hu_hu_hu_mus_True|98_108 (ssRNA)
RNA: GGGAGUUCUACAGUCCGACGAUCGUUGGCUGGGGUUUCUGAGAUGCCUCUGGAAUAUAACUCAUGUUUGCUAAUAAAUCCUAGUUUCUCUAUGAAAUUCUCUUUGCCAAUCCUCUUCUCUAUUAGUUGCUUUAGUUUCUCUUUCAACAGAGGAUUGAGCAUCA
B4: chr1:241675328:241675329:-_ENSG00000091483_ENST00000366560|hu_hu|FALSE|FALSE (ssRNA)
RNA: GGGAGUUCUACAGUCCGACGAUCGCUUUUAUUAACAUGAUCGUUGGGAUGCACAGGUAUCUUGCUGCCAAGUUCACCUCCUAACAUUUCAAUUGCUCUAUUGCUAAUGACUUCAUUUACAUUCAUAUUUGUCUGAGUUCCUGACAACAGAGGAUUGAGCAUCA
B5: 21460886_21461006_6735_CDS_ENSMUSG00000042453_ENSMUST00000161356|mouse|control|control (ssRNA)
RNA: GGGAGUUCUACAGUCCGACGAUCAGGAUUUUUGGUGCUUAUUUUACAGGUUGGCCCAGAGUAGCCCGGGUCACAUAUACACUUGGUUCCAUUGAUGCAGCUCCCGUGCCCAUAGCACAUCUCUUCACACUGGGGACCAAUGUACAACAGAGGAUUGAGCAUCA
B6: chr10:121586544:121586545:+_ENSG00000198825_ENST00000369080|hu_mus|motif|central (ssRNA)
RNA: GGGAGUUCUACAGUCCGACGAUCCGACUGCCUAAUCGAGGUGCUGACACAAUAAUCCCACAGCUUGGGAGAAUGUAAUCGGUUGGCCCUACGCUCUCUAAAGAAUUGGCUAGCUGCUUGUCUUCCUCCGACUUAGAAUUUGUACAACAGAGGAUUGAGCAUCA
B7: chr2:153237265:153237266:-_ENSMUSG00000061411_ENSMUST00000109784|mus_mus|mus_mus_mus_hu_False|28_78 (ssRNA)
RNA: GGGAGUUCUACAGUCCGACGAUCAAAAAAAAAAAAAAAAAAGUGUCCUUGUGCCCAAAGUCUCAGAUGCUUGGAGUGUGGCUAGAAACAGCUCUUUUGGAUCCCACCUCUUUCAGAAACAAAAUGUACCAACUGGUGAGGCAGCAACAGAGGAUUGAGCAUCA
B8: chr2:153237265:153237266:-_ENSMUSG00000061411_ENSMUST00000109784|mus_mus|FALSE|FALSE (ssRNA)
RNA: GGGAGUUCUACAGUCCGACGAUCAAAAAAAAGAAAAGAAAAGUGUCCUUGUGCCCAAAGUCUCAGAUGCUUGGAGUGCAGCUAGAAACAGCUCUUUUGGAUCCCACCUCUUUCAGAAAACAGUGUACCAACUGGUGAGGCAGGCAACAGAGGAUUGAGCAUCA
B9: chr2:153237265:153237266:-_ENSMUSG00000061411_ENSMUST00000109784|mus_mus|mus_mus_mus_hu_False|78_108 (ssRNA)
RNA: B7 RNA with A32G, G115A
B10: 112580157_112582736_3545_CDS_ENSG00000153107_ENST00000341068|human|control|control (ssRNA)
RNA: GGGAGUUCUACAGUCCGACGAUCCAAAUCUCUUAAAGUGAAUCCUACAUUAGUCAUCCAGACAACCAAUCUUUCAGCUAGACUAGAAACAGAUGUAGAAUGCCUGAAACUAAACCUGUUUUCCUCUUGUUCUACUUGCAACUUCAACAGAGGAUUGAGCAUCA
B11: chr2:153237265:153237266:-_ENSMUSG00000061411_ENSMUST00000109784|mus_mus|mus_mus_mus_hu_False|78_78 (ssRNA)
RNA: B7 RNA with G115A
B12: chr2:153237265:153237266:-_ENSMUSG00000061411_ENSMUST00000109784|mus_mus|mus_mus_mus_hu_False|78_98 (ssRNA)
RNA: B7 RNA with A37G, G115A
B13: chr2:153237265:153237266:-_ENSMUSG00000061411_ENSMUST00000109784|mus_mus|mus_mus_mus_hu_False|58_78 (ssRNA)
RNA: B7 RNA with U78C, G79A, G115A
B14: 61074685_61077595_487_3pUTR_ENSG00000119541_ENST00000238497|human|control|control (ssRNA)
RNA: GGGAGUUCUACAGUCCGACGAUCUCUUUUUUUCAGGAUCAUCAGAUUCUCCUUCCCCAUCACUGUCAUUCCCCUUCUCAUCUGCUGGACUCGGCUGUCCUUCUUUCACUGGCUUCUGUGCUUUUUUCUCUUUAUUUUUCAGGUCAACAGAGGAUUGAGCAUCA
B15: chr7:149068622:149068623:-_ENSMUSG00000025139_ENSMUST00000001950|mus_hu|mus_mus_mus_hu_False|8_28 (ssRNA)
RNA: GGGAGUUCUACAGUCCGACGAUCGUGAGGCCUCUGAGUGUGGCUUGUGGUCUGUCCUGGGUUAGAGUUGUUAAUAUCACGGAACAUACCAUCUAGAACGUUCCAGUCUGCCUGACUACCUUCAUUCGCAAGAGGGCAGAAAUCCAACAGAGGAUUGAGCAUCA
B16: chr5:138634757:138634758:+_ENSMUSG00000036968_ENSMUST00000110934|mus_hu|FALSE|FALSE (ssRNA)
RNA: GGGAGUUCUACAGUCCGACGAUCGUAGACCAAGUAUCUAUCCCACCUAAAUUAUCAGCAACUCCAGGCCAUGACCCAGUGUCCCAUUCUCCUUCACGGUUUGCUGGUGUGUAGCCUCCUGGAUACAGGCAAUGUAUAUAGAUCCAACAGAGGAUUGAGCAUCA
B17: chr17:56552419:56552420:-_ENSMUSG00000013236_ENSMUST00000086828|mus_mus|mus_mus_mus_hu_False|88_88 (ssRNA)
RNA: GGGAGUUCUACAGUCCGACGAUCAAAAAAUACACUAUUUAAAAAAAAAAGAAAAAAACGGGAUACAGUUACACUGAGAGUUUUAAAAGAAAGCUGGAUUCUGGUCCCAGCCCAGUGUCCCCAGGCUGCAGAGCGGGGAGGAGCCAACAGAGGAUUGAGCAUCA
B18: chr17:56552419:56552420:-_ENSMUSG00000013236_ENSMUST00000086828|mus_mus|mus_mus_mus_hu_False|8_88 (ssRNA)
RNA: B17 RNA with C128A, A129G, G130U, A131G, G132C, C133G, G135A, G136A
B19: chr17:56552419:56552420:-_ENSMUSG00000013236_ENSMUST00000086828|mus_mus|mus_mus_mus_hu_False|58_88 (ssRNA)
RNA: B17 RNA with G77C, G79C, U81A
B20: chr17:56552419:56552420:-_ENSMUSG00000013236_ENSMUST00000086828|mus_mus|mus_mus_mus_hu_False|28_88 (ssRNA)
RNA: B17 RNA with C107U, A108U, C112A, G114A, U115A
B21: 30734625_30737523_1216_CDS_ENSG00000101337_ENST00000398022|human|control|control (ssRNA)
RNA: GGGAGUUCUACAGUCCGACGAUCCAGGGAGCUGAGGAUCAUGGGGUACUGGGGGGGCCUGAAGACGUCGCCGUGCACCAACUUCCACCCAGACUCCUCCAUGGUGUCUUCAAUGUCAUCCUCCUUGUUGUAGUUGGCAAUGUCCAACAGAGGAUUGAGCAUCA
B22: chr7:149068622:149068623:-_ENSMUSG00000025139_ENSMUST00000001950|mus_hu|mus_mus_mus_hu_False|68_68 (ssRNA)
RNA: GGGAGUUCUACAGUCCGACGAUCGUGAGGCCUCUGAGUGUGGCUUGUGGUCUGUCCUGGGUUAGAGCUGCUGGUAACACGGAACAUACCAUCUAGAACGUUCCAGUCCCGCCUGACACCUUCAUUCCCAAUGGAGAAGAAAUCCAACAGAGGAUUGAGCAUCA

target: T1, UNK ZnF1-3; test: nsRBNS (natural sequence RNA bind-n-seq); RBNS binding buffer (assumed for nsRBNS): 25 mM Tris pH 7.5, 150 mM KCl, 3 mM MgCl2, 0.01% Triton X-100, 500 ug/ml BSA, 20 U/ml SUPERase-In, 4 C; UNK is unkempt and MSI1 is Musashi-1; names of the RNAs are library labels; protein concentration not given here; high values mean tight binding

Binder	binding signal [enrichment R]
B1	0.591
B2	0.8
B3	0.409
B4	0.465
B5	0.458
B6	1.12
B7	4.56
B8	1.55
B9	3.65
B10	0.842
B11	5.71
B12	4.81
B13	6.45
B14	0.231
B15	0.726
B16	0.757
B17	7.69
B18	6.77
B19	12.3
B20	8.27
B21	0.573
B22	0.824
